The structures appear in SMILES notation. “And” between values parts separate entries of the source, which are not always exact repeats. Equal entries are not always repeated. This is part of a sample that, as a whole, favours compounds with a hit. Of some 83,000 tested, about 20% had one in any assay.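 How to read the values: 0–100, growth inhibition (40 = 60% inhibited); 0, no net growth; -100 to 0, cell death (-40 = 40% of starting cells died; -100 = all dead).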 The source made the active and inactive calls. Rule for the calls: active = growth percent below 10; inactive = the rest.

The test system of the test is HL-60(TB) leukemia. In words: NCI-60 one-dose screen, 48 h (100 = growth as untreated, 0 = no growth, -100 = all killed). The note with it: 10 µM unless noted.
Consider `CCOC(=O)c1ccncc1`, for which the growth is 97.3% (inactive). The result for `N#Cc1nnn(-c2ccc(S(N)(=O)=O)cc2)c1NCC(=O)c1ccccc1` reads 88.4% (inactive); that for `O=C(CCCCC1CCSS1)Nc1ncnc2n[nH]c(-c3ccc(Oc4ccccc4)cc3)c12` (centres undefined), 78.8% (inactive); that for `O=C1/C(=C/c2ccc(Cl)cc2)SC(=S)N1CCc1ccc(O)cc1`, 76.6% (inactive). Consider `C=CC(=O)NC(=O)Nc1ccccc1Cl`, for which the growth is 33.4% (inactive). `Fc1ccc(CNc2c3ccccc3nc3ccccc23)c(F)c1`: the growth was 58.3% (inactive). The result for `CN1CCN(CCCOc2ccc3nc(Nc4ccc(C(F)(F)F)c(Cl)c4)ccc3c2)CC1` reads 12.5% (inactive); that for `CCCCn1cnc2c(=O)[nH]cnc21`, 108% (inactive). For `CCN(CC)CCOc1nc2cc(OC)c(OC)cc2c2c1-c1ccc(OC)cc1C2=O`, the growth is 93.4% (inactive). The result for `C[C@]12C[C@H]1CC[C@]1(C)[C@@H]2CC[C@@]23C[C@H](CC[C@H]21)[C@@](O)(CO)C3` reads 103% (inactive); that for `COc1cc(NC(=O)CCSc2nc3ccccc3c(=O)n2CCc2ccccn2)cc(OC)c1OC`, 99.1% (inactive).

In the case of `COc1ccc(CC(C#N)c2cc3ccccc3[nH]2)cc1` (centres undefined), the growth was 97.5% (inactive). In the case of `Cc1nc2c(=O)[nH]c(=S)[nH]c2[nH]c1=O` it was 75.3% (inactive) and 96.3% (inactive); in that of `COc1ccc(Cn2c(Br)c3c(c2Br)-c2nc(NC(=O)c4ccc(OC)cc4)sc2CC3)cc1`, 75.9% (inactive).

Consider `COc1ccc(C/C(C)=C(/c2ccc(OCCN3CCCCC3)cc2)c2ccc(OC(=O)NCc3ccccc3)cc2)cc1`, for which the growth was -75.1% (active). Regarding `N#CSCC(=O)c1ccc(Cl)cc1`, the growth was 73.4% (inactive). The result for `NC(=O)c1cc2c3ccccc3ccn2c1-c1ccccc1` reads -3.94% (active); that for `Cc1c(Cc2ccccc2)c(=O)oc2c(C)c(OCC(=O)n3nc(C#N)cc3N)ccc12`, 101% (inactive); that for `Cc1ccc(S(=O)(=O)OCCN(CCOS(=O)(=O)c2ccc(C)cc2)c2c[nH]c(=O)[nH]c2=O)cc1`, 99.2% (inactive). The result for `Cc1cc2c([nH]1)CSc1cc(S(=O)(=O)c3ccccc3)c(=O)[nH]c1-2` reads 27.7% [100 µM] (inactive); that for `CC(c1ccccn1)C(C)(O)C(C)c1ccccn1` (centres undefined), 69.8% (inactive). In the case of `Nc1nonc1-c1nc2ccccc2n1Cc1ccc(F)cc1` it was 21.5% (inactive).

Turning to `O=C(CCc1ccc(O)cc1)N/N=C/c1cc(Br)ccc1O`, the growth was -6.29% (active). In the case of `Cc1cc(NC(=O)NC(=O)c2ccccc2N(C)C)ccc1Oc1ncc(Br)cn1` it was -13.6% (active) and 20.7% (inactive); in that of `CCC(C)C1CCC(O)CC1` (centres undefined), 99.3% (inactive); in that of `COc1ccc(C(=O)N2NC(=O)/C(=C/c3ccccc3F)N=C2c2ccccc2)cc1`, 93.9% (inactive). The result for `Cc1ccc(NCCN(C)CC(C)O)c2c(=O)c3ccc(Cl)cc3sc12` (centres undefined) reads 9.65% (active); that for `O=C(Nc1ccc(CN2CCOCC2)cc1)c1ccc(-c2cc(Cl)ccc2Cl)o1`, 28.8% (inactive); that for `O=C1/C(=C/c2ccc(F)cc2)COc2ccc(O)cc21`, 19.1% (inactive). On to `CCCCCCCCCCCCCCCCCCOc1ccccc1N`, for which the growth is 2.15% (active). The result for `CCCCC(N)(C(=O)O)C1CCCC1` (centres undefined) reads 132% (inactive); that for `CCN(CC)CCCNc1ccnc2cc3ccccc3cc12`, 83.7% (inactive); that for `COc1cc(-c2nc(-c3ccccc3)c(-c3ccccc3)[nH]2)cc(OC)c1O`, -8.92% (active). Regarding `O=C1/C(=C/c2ccc(F)cc2)COc2ccc(O)c(O)c21`, the growth was -17% (active). `CC(=O)Nc1c(I)c(NC(C)=O)c(I)c(C(=O)O)c1I`: the growth is 92.4% (inactive) and 95.8% (inactive).

Turning to `CC(=O)c1ccc2c(c1)N(CCCN1CCN(CCO)CC1)c1ccccc1S2`, the growth was 73.9% (inactive) and 2.94% (active). With `O=C(O)c1cn(C2CC2)c2cc(N3CCN(C(=O)c4cc(-c5ccc(Cl)cc5)nc5ccccc45)CC3)c(F)cc2c1=O`, the growth was 101% (inactive). In the case of `O=C(/C=C/CN1CCCCC1)Nc1cc2c(Nc3ccc(F)c(Cl)c3F)ncnc2cc1OCCOC(F)F`, the growth is 17.9% (inactive). Take `Cc1ccc(/C=N/Nc2nc(Nc3ccccc3)nc(-n3nc(C)cc3C)n2)cc1`: the growth was 53.3% (inactive).

For the origin of these results see PubChem BioAssay (NCI).
